aSyn 5UTR act: Activators working through SNCA 5'UTR binding (MLPCN); actives 7.1% (n = 300,000); activity score, % (tested at 7.5 µM), hits read low; alpha-synuclein 5'UTR reporter, activators screen; in the data active means activity score below about -60%
Of the large screens only hits and unclear results are named; the others gave an inactive call. A selection follows.

N#C/C(=C\c1ccc(-c2nc3ccccc3s2)o1)C(N)=O	aSyn 5UTR act -71.4
C/C(=N\NC(=O)c1ccc(Cl)cc1)c1ccccn1	aSyn 5UTR act -63
CC(C)OC(=O)CNc1n[nH]c(=S)[nH]c1=O	aSyn 5UTR act -131
CN1C(=O)S/C(=C\c2ccc(-n3cncn3)cc2)C1=O	aSyn 5UTR act -93
CC1(C(=O)OCC(=O)c2c[nH]c3ccccc23)CC1(Cl)Cl (configuration not stated)	aSyn 5UTR act -259.6
COc1ccc(NC(=O)c2cccc(OC(F)F)c2)cc1Cl	aSyn 5UTR act -197
Cc1ccc(/C=C2\SC(=S)N(CCCC(=O)NNC(=O)c3ccccc3O)C2=O)cc1	none
CCOC(=O)c1sc(NC(=O)c2ccc(C)s2)cc1C	aSyn 5UTR act -170.4
O=C(/C=C/c1cccs1)NC(=S)NNC(=O)c1ccccc1O	none
CC(=O)Nc1sc(N/N=C\c2ccccc2)nc1-c1cccs1	aSyn 5UTR act -113.9
Cc1cccc(NC(=O)c2onc3c2CCCC3)c1C	aSyn 5UTR act -162
CCOc1ccccc1NC(=O)c1ccc2[nH]c(C)c(C)c2c1	aSyn 5UTR act -90.5
COc1ccc([C@H]2CC(=O)c3c(O)cc(O)cc3O2)cc1O	aSyn 5UTR act -92.7
COc1cccc(Nc2nc3ccccc3n3nnnc23)c1	aSyn 5UTR act -65
CC(=O)Nc1cccc(C(=O)OCC(=O)c2ccccc2Cl)c1	aSyn 5UTR act -99
O=C(Nc1ccc2oc(-c3ccccc3)nc2c1)c1ccco1	aSyn 5UTR act -156
CN(c1nc(-c2ccc(Br)cc2)cs1)C1CCS(=O)(=O)C1 (configuration not stated)	aSyn 5UTR act -111.9
c1ccc2[nH]c(SCc3cn4ccccc4n3)nc2c1	aSyn 5UTR act -62
COc1cc(C(=O)N2CCN(c3cc(Cl)ccc3Cl)CC2)cc(OC)c1OC	none
COC(=O)c1ccc(NC(=O)C(=O)c2c[nH]c3ccccc23)cc1	aSyn 5UTR act -92.5
CCSc1nc(N)c2c3c(sc2n1)CCC3	aSyn 5UTR act -89
COc1cccc(Nc2ncnc3sccc23)c1	aSyn 5UTR act -118
Cc1cc(C(=O)COC(=O)c2cc(Cl)ccc2N)c(C)n1Cc1ccco1	aSyn 5UTR act -157
O=C(CNC(=S)NC(=O)c1ccccc1)c1ccccc1	aSyn 5UTR act -83
CCC(=O)n1nc(-c2ccc(Cl)cc2)nc1SC	aSyn 5UTR act -103.6
Cc1ccc(Nc2nnc(SCC(=O)Nc3cccnc3Cl)s2)cc1C	aSyn 5UTR act -109
Cc1ccccc1CSc1nnc(-c2ccccn2)n1C	aSyn 5UTR act -104
Cc1cc(/C=C(\C#N)C(=O)NCc2ccco2)c(C)n1C1CCCC1	aSyn 5UTR act -137.5
Cc1sc2ncnc(N/N=C/c3ccc(O)cc3)c2c1C	aSyn 5UTR act -63.6
CCOc1cccc2cc(-c3csc(NC(=O)CCC(=O)NCCCN4CCC(C)CC4)n3)c(=O)oc12	aSyn 5UTR act -76.2
O=[N+]([O-])c1cccc2ccc(/C=C/c3ccc(F)cc3)nc12	aSyn 5UTR act -291.1
CC1=C(C)/C(=N\OS(=O)(=O)c2ccccc2)C=CC1=O	aSyn 5UTR act -79.9
O=C(Nc1nc2ccc(Cl)cc2s1)c1ccc(Br)o1	aSyn 5UTR act -237.0
C/C(=N\NC(=O)c1c[nH]c2ccccc12)c1ccccn1	none
COc1ccc(C(=O)c2ccsc2N)cc1	aSyn 5UTR act -97.3
CCOC(=O)CNC(=O)c1ccc2c(c1)OCCO2	aSyn 5UTR act -64
COc1cccc(Nc2nc(-c3cccc(N4C(=O)c5ccccc5C4=O)c3)cs2)c1	aSyn 5UTR act -62
CC1(C)Cc2c(sc3nc(-c4cccs4)n(N)c(=O)c23)CO1	aSyn 5UTR act -116
COc1cc(C(c2c(C)[nH][nH]c2=O)c2c(C)[nH][nH]c2=O)ccc1OCc1ccc([N+](=O)[O-])cc1	aSyn 5UTR act -146
Cc1ccc(-n2nc(C)c3c(C)cc(=O)[nH]c32)cc1	aSyn 5UTR act -69
CC(=O)c1cc(C#N)c(SCc2ccccc2)nc1C	aSyn 5UTR act -85
COc1ccc(NC(=O)/C=C/c2ccc3c(c2)OCO3)cc1	aSyn 5UTR act -91
Cc1ccc(Nc2nc(CSc3nnc(-c4ccc(F)cc4)n3C)cs2)cc1	aSyn 5UTR act -144
Cc1cc(NC(=O)c2ccc3nc(C)sc3c2)no1	aSyn 5UTR act -122.8
c1ccc2c(c1)CSc1ccccc1N2	none
Cc1cccc(NC(=O)c2cc(-c3ccc(C)c(C)c3O)n[nH]2)c1	aSyn 5UTR act -210.5
Cc1cc(/C=C2\SC(=S)NC2=O)c(C)n1-c1cccc(O)c1	aSyn 5UTR act -110.7
N#C/C(=C\c1ccc(O)c([N+](=O)[O-])c1)c1nc2ccccc2s1	aSyn 5UTR act -66.4
CCOc1ccc2nc(NC(=S)N(C)C)sc2c1	aSyn 5UTR act -82
O=C(NC(=S)Nc1cc([N+](=O)[O-])ccc1Cl)c1ccccc1	aSyn 5UTR act -85
Cc1cc(C(F)(F)F)c(C#N)c(SCC(=O)Nc2nc3cc(Br)ccc3s2)n1	aSyn 5UTR act -176
Cc1cc(/C=C(\C#N)C(=O)NCc2ccco2)c(C)n1-c1cccnc1	aSyn 5UTR act -100.0
Cc1ccc(-n2nc3ccc(NC(=O)c4ccco4)cc3n2)cc1	aSyn 5UTR act -83
Clc1ccc(-n2nnc(-c3cccnc3)n2)cc1Cl	aSyn 5UTR act -156.9
COc1ccc(/C=C/C(=O)NC(=S)Nc2ccccn2)cc1	aSyn 5UTR act -94
O=C(Nc1ccc(Cl)c(Cl)c1)C1=Cc2ccccc2OC1	aSyn 5UTR act -202
N#Cc1ccsc1NC(=O)c1ccc(Cl)c([N+](=O)[O-])c1	aSyn 5UTR act -116
O=c1c2ccccc2nc(N/N=C/c2c(O)ccc3ccccc23)n1O	none
Cc1cccc(-c2noc(-c3cc4ccccc4oc3=O)n2)c1	aSyn 5UTR act -158
O=C(CSc1nnc(NC(=O)c2ccccc2F)s1)NCc1ccco1	aSyn 5UTR act -80
O=[N+]([O-])c1ccccc1S(=O)(=O)Oc1ccccc1/C=N/n1cnnc1	aSyn 5UTR act -79
O=c1c2ccccc2nnn1COc1ccc(Cl)cc1Br	aSyn 5UTR act -154
C/C(=N\Nc1nc(-c2ccccc2O)nc2ccccc12)c1ccccc1	aSyn 5UTR act -90.9
CCOC(=O)c1c(C)oc2c1cc(O)c1ccccc12	aSyn 5UTR act -104
CCc1ccc(O)c(N=Cc2ccccc2O)c1	aSyn 5UTR act -69.6
O=C(CSc1nnc(-c2ccccc2Cl)o1)N1CCCC1	aSyn 5UTR act -68
CCN(CC)CCOC(=O)c1c(C)oc2ccc(OC)cc12	aSyn 5UTR act -111.9
Cc1ccc(C(=O)Nc2ccc(N3CCCC3)cc2)cc1	aSyn 5UTR act -160
Cc1cccc(C(=O)O/N=C(\N)c2cccc([N+](=O)[O-])c2)c1	aSyn 5UTR act -156.9
COC(=O)/C(=C\C(=O)c1ccccc1)Nc1ccc(OC)cc1	aSyn 5UTR act -93
COc1cc(C(=O)Nc2nc3ccccc3[nH]2)ccc1OC(F)F	aSyn 5UTR act -233.3
Cc1ccc(C(=O)Nc2ncc3c(Cl)cccc3n2)cc1	none
COc1cccc(-c2noc(-c3cccs3)n2)c1	aSyn 5UTR act -75
COc1ccc2[nH]c(C(=O)N/N=C/c3ccccc3OC)cc2c1	aSyn 5UTR act -119
Cc1cc(/C=C2\SC(N)=NC2=O)c(C)n1-c1ccc(F)cc1	aSyn 5UTR act -62.3
CC(=O)NC(c1cccc([N+](=O)[O-])c1)c1ccc2cccnc2c1O (configuration not stated)	none
CCCn1nnc(NC(=O)c2cccc(OCC)c2)n1	aSyn 5UTR act -141
O=C(Nc1ccc(Cl)cn1)c1ccccc1[N+](=O)[O-]	aSyn 5UTR act -77.3

Source: PubChem
